PubChem BioAssay (NCATS)
“And” between values parts separate entries of the source, which are not always exact repeats. Equal entries are not always repeated. Records with an inconclusive call do not appear. Unmarked numbers belong to inactive results. The source made the active and inactive calls. The call rests on the fitted dose curve; in most records, active means well fitted curve in the direction sought with a large enough effect; inconclusive means small, poorly fitted or top-dose-only effect, or another doubt; inactive means no such curve, though single readings can be large; an effect the other way counts as inactive or inconclusive.

Tests used:
[1] = Primary qHTS for inhibitors of nuclear receptor binding SET domain protein 2 (NSD2) in an isogenic RCH-ACV NSD2 p.E1099K mutant (9B) (AID 1645876); further: nearly all actives have a fitted effect of over 70% in size; further: potency means the concentration at half of the fitted maximal effect
[2] = Primary qHTS for inhibitors of nuclear receptor binding SET domain protein 2 (NSD2) in an RCH-ACV wild type WT cells (2C) (AID 1645877); further: nearly all actives have a fitted effect of over 70% in size; further: potency means the concentration at half of the fitted maximal effect; on activity change, negative = cell killing: on the % scale 0 is the no-effect control and ±100 the full control effect
[3] = molecular target: Rap guanine nucleotide exchange factor 3 (Homo sapiens) (UniProt O95398); experiment: Confirmatory qHTS for antagonist of cAMP-regulated guanine nucleotide exchange factor 3 (EPAC1) (AID 1645880);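 further: plate controls were DMSO only for no effect and full effect of the ATA control for full effect; nearly all actives have a fitted effect of over 55% in size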
Sequence of Rap guanine nucleotide exchange factor 3 (Homo sapiens) (O95398 whole entry, looked up): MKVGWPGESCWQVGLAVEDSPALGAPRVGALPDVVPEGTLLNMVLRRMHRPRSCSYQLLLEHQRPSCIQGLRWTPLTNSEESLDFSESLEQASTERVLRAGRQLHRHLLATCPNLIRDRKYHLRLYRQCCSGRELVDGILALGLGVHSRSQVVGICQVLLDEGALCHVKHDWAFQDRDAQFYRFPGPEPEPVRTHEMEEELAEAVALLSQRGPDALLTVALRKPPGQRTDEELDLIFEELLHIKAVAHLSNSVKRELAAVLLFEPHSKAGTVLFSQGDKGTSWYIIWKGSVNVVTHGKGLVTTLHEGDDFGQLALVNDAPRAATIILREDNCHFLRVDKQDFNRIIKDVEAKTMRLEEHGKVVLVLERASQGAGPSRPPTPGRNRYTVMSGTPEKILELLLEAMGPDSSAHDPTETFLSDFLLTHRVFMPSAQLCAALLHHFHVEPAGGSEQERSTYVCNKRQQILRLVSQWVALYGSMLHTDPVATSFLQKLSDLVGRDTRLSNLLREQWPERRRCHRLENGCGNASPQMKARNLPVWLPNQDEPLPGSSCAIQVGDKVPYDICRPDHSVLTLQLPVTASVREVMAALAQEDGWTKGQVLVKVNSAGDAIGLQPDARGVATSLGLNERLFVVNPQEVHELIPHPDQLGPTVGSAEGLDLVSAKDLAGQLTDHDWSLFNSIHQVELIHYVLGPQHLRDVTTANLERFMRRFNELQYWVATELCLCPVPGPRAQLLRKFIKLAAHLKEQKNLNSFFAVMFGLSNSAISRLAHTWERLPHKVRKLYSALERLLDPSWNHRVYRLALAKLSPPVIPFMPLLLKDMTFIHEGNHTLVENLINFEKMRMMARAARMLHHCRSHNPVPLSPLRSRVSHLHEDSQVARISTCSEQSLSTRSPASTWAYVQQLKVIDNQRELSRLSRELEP
Summary of the method: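 Nucleotide exchange uses 100 nM EPAC1, 250 nM RAP1B-BODIPY-GDP and 50 uM GDP, with compounds in a concentration-titration series. After 5 min at room temperature, fluorescence (480 nm ex/540 nm em) is read every 5 min for 30 min. Data are normalized to control ATA and DMSO.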

[4] = molecular target: Rap guanine nucleotide exchange factor 3 (Homo sapiens) (UniProt O95398); experiment: Confirmatory qHTS for agonist of cAMP-regulated guanine nucleotide exchange factor 3 (EPAC1) (AID 1645881);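 further: EPAC1 catalysed release of BODIPY-GDP from Rap1B seen as fluorescence loss; 100% = effect of cAMP agonist control; nearly all actives have a fitted effect of over 75% in size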
[5] = molecular target: Rap guanine nucleotide exchange factor 4 (Homo sapiens) (UniProt Q8WZA2); experiment: Confirmatory qHTS for agonist of cAMP-regulated guanine nucleotide exchange factor 4 (EPAC2) (AID 1645884);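 further: nucleotide exchange releases bodipy-GDP from Rap1 and this lowers its fluorescence; on the % scale 0 is the no-effect control and ±100 the full control effect; nearly all actives have a fitted effect of over 65% in size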
Sequence of Rap guanine nucleotide exchange factor 4 (Homo sapiens) (Q8WZA2 whole entry, looked up): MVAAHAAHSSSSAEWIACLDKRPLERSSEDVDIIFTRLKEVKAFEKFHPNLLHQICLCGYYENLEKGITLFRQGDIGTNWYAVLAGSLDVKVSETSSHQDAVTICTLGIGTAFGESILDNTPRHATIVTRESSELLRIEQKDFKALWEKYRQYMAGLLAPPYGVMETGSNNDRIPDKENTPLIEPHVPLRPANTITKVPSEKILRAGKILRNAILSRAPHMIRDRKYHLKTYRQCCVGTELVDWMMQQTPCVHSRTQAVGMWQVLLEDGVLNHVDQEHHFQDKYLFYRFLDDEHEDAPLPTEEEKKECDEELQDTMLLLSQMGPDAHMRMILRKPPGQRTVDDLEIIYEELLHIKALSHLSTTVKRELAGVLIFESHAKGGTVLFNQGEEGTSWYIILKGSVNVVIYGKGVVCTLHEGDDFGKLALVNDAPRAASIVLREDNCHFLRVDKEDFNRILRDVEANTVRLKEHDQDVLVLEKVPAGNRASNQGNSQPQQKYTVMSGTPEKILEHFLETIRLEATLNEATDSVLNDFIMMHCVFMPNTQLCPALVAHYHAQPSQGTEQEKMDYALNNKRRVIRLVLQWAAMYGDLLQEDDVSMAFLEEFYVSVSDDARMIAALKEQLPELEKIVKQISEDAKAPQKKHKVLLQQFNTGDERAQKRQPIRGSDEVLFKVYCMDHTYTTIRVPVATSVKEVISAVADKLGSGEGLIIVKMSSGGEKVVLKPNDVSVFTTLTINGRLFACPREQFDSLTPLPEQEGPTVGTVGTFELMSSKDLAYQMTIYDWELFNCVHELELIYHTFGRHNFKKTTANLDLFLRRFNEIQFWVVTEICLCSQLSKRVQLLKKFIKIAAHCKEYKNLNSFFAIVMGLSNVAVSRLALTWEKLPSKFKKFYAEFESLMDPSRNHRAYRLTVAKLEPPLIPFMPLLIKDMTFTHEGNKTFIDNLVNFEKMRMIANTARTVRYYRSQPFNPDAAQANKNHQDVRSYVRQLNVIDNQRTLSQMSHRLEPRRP

For `COc1ccc(-c2cc(=O)c3c(O)cc(O)cc3o2)cc1O`, the Potency [1] was 11.8 µM (active) and the Potency [2] was 14.8 µM (active).
With `O=c1cc(-c2cccc3c2Sc2ccccc2S3)oc(N2CCOCC2)c1` the Potency [1] was 11.6 µM (active) and 14.8 µM (active) and the Potency [2] was 11.6 µM (active) and 11.8 µM (active).
For `CC(=O)Nc1ccc([C@H](C)C(=O)Nc2ncc(C(C)C)s2)cc1`, the Potency [1] was 2.63 µM (active) and the Potency [2] was 2.35 µM (active).
For `COc1ncc(-c2ccc3nccc(-c4ccnnc4)c3c2)cc1NS(=O)(=O)c1ccc(F)cc1F`, the Potency [1] was 1.3 nM (active) and 8.3 nM (active) and the Potency [2] was 1.2 nM (active) and 7.4 nM (active).
For `NC(=O)c1cccc(-c2cc(Nc3ccc(OC(F)(F)F)cc3)ncn2)c1`, the Potency [1] was 20.5 µM (active) and 14.8 µM (active) and the Potency [2] was 23 µM (active) and 13.2 µM (active).
With `CN(C)Cc1ccc(-c2nc3cccc4c3n2CCNC4=O)cc1` the Potency [1] was 11.8 µM (active) and the Potency [2] was 7.42 µM (active).
For `COc1ccc(-c2nc(N3CCOCC3)c3sc(CN(C)c4ncc(C(=O)NO)cn4)cc3n2)cn1`, the Potency [1] was 7.3 nM (active) and 29.5 nM (active) and the Potency [2] was 8.2 nM (active) and 33.2 nM (active).
With `NS(=O)(=O)c1cccc2c1C(=O)c1cccc(O)c1C2=O` the Potency [1] was 1.66 µM (active) and the Potency [2] was 0.742 µM (active).
With `Cc1ccc(C(=O)Nc2cccc(C(F)(F)F)c2)cc1Nc1nc(-c2cccnc2)nc2c1cnn2C` the Potency [1] was “inactive” and the Potency [2] was “inactive”.
For `COc1ccc(C2Sc3ccccc3N(CCN(C)C)C(=O)C2OC(C)=O)cc1` (stereo not given), the Potency [1] was “inactive” and the Potency [2] was “inactive”.
In the case of `CCCCCN(C)CCC(O)(P(=O)(O)O)P(=O)(O)O`, the outcome [1] is reported as “inactive [at 4.96 µM]” and the activity change, negative = cell killing [2] is reported as 7.25% [at 4.96 µM].
In the case of `CC(C)(Cc1ccc2ccccc2c1)NC[C@@H](O)COc1cccc(Cl)c1C#N`, the Potency [1] is reported as 4.68 µM (active) and the Potency [2] is reported as 6.61 µM (active).
With `COC1CCC(N(C(=O)C2CCC(C)CC2)c2cc(C3=CCCCC3)sc2C(=O)O)CC1` (stereo not given) the Potency [1] was “inactive” and the Potency [2] was “inactive”.
With `CN[C@@H](C)C(=O)N[C@H]1CN(C(=O)CC(C)C)CC[C@H]2CC[C@@H](C(=O)NC(c3ccccc3)c3ccccc3)N2C1=O` the Potency [1] was “inactive” and the Potency [2] was “inactive”.
For `NC(=O)[C@@H](CCC(F)(F)F)N(Cc1ccc(-c2ncon2)cc1F)S(=O)(=O)c1ccc(Cl)cc1`, the Potency [1] was 23.5 µM (active) and the Potency [2] was 23.5 µM (active).
With `CCCCCNC(=O)N1CCC(CN(Cc2ccc(Cl)cc2)Cc2ccc([N+](=O)[O-])s2)C1` (stereo not given) the Potency [1] was “inactive” and the Potency [2] was “inactive”.
With `c1ccc2c(Cc3c[nH]c4ccccc34)c[nH]c2c1` the outcome [3] was “inactive”, the outcome [4] was “inactive” and the outcome [5] was “inactive”.
